# “And” between values parts separate entries of the source, which are not always exact repeats. Identical values can stand only once. This is part of a sample that, as a whole, favours compounds with a hit. Of some 83,000 tested, about 20% had one in any assay.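 Growth was measured after 48 h exposure to one concentration of compound in 96-well plates. Values under 10 count as active.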 The source made the active and inactive calls.
# Experiments:
# Assay in all cases: NCI-60 one-dose screen, 48 h (100 = growth as untreated, 0 = no growth, -100 = all killed)
# Settings in all cases: 10 µM unless noted
# NCI-H23 lung = tested on: NCI-H23 lung
# NCI-H226 lung = tested on: NCI-H226 lung
# NCI-H322M lung = tested on: NCI-H322M lung
# HOP-62 NSCLC = tested on: HOP-62 NSCLC
# NCI-H460 lung = tested on: NCI-H460 lung
# HOP-92 NSCLC = tested on: HOP-92 NSCLC
# NCI-H522 lung = tested on: NCI-H522 lung
# A549/ATCC NSCLC = tested on: A549/ATCC NSCLC
# 786-0 renal = tested on: 786-0 renal
# COLO 205 colon = tested on: COLO 205 colon
SMILES,growth (NCI-H23 lung),growth (NCI-H226 lung),growth (NCI-H322M lung),growth (HOP-62 NSCLC),growth (NCI-H460 lung),growth (HOP-92 NSCLC),growth (NCI-H522 lung),growth (A549/ATCC NSCLC),growth (786-0 renal),growth (COLO 205 colon)
Cn1c(SCC(=O)c2ccc(Br)cc2)nc2ccccc2c1=O,85.3% (inactive),90.7% (inactive),95.8% (inactive),105% (inactive),102% (inactive),91.3% (inactive),86.4% (inactive),96.3% (inactive),91.2% (inactive),121% (inactive)
COc1cc(-c2nc(-c3ccccc3)[nH]c2-c2ccnc(NCCCNS(=O)(=O)c3ccc(C(F)(F)F)cc3)n2)ccc1Cl,30.8% (inactive) and 57% (inactive),36.2% (inactive) and 51.7% (inactive),82.2% (inactive) and 76.4% (inactive),88.3% (inactive) and 55.4% (inactive),14.3% (inactive) and 26.7% (inactive),41.3% (inactive) and 49.4% (inactive),60.6% (inactive) and 26.8% (inactive),31% (inactive) and 29.3% (inactive),33.3% (inactive) and 35.6% (inactive),48.8% (inactive) and 11.1% (inactive)
O=C(CCCCCCN1CC(=O)N2[C@@H](C3CC3)c3[nH]c4ccccc4c3C[C@H]2C1=O)NO,66.4% (inactive),95% (inactive),74.6% (inactive),69.6% (inactive),74.5% (inactive),53.4% (inactive),24.4% (inactive),99% (inactive),108% (inactive),98% (inactive)
C#CCN(C)CCCOc1ccc(NCc2ccc(/C=C/C(=O)NO)cc2)cc1Cl,-24% (active),-11.7% (active),9.85% (active),3.99% (active),4.27% (active),-27.6% (active),2.32% (active),-3.43% (active),-2.14% (active),-24.4% (active)
Cc1ccc(/C(N)=N/C(N)=N/c2nc3ccccc3s2)cc1,48.9% (inactive),63.2% (inactive),91.3% (inactive),-42.4% (active),75.7% (inactive),122% (inactive),100% (inactive),19.6% (inactive),109% (inactive),120% (inactive)
C/C(=N\NC(=O)Nc1ccccc1)c1nnn(-c2ccc([N+](=O)[O-])cc2)c1C,94.7% (inactive),100% (inactive),99.1% (inactive),111% (inactive),108% (inactive),120% (inactive),99.9% (inactive),107% (inactive),102% (inactive),112% (inactive)
Oc1ccc(-c2nc3ccc(/C(=N\N=C\c4ccc(Cl)cc4)c4ccccc4)cc3[nH]2)cc1,94.8% (inactive),80.7% (inactive),93.7% (inactive),100% (inactive),86.4% (inactive),118% (inactive),74.6% (inactive),89.2% (inactive),66.5% (inactive),54% (inactive)
CC(=C(c1ccc(OCCCN(C)C)cc1)c1ccc(OCCCN(C)C)cc1)c1ccc(Cl)cc1,84.8% (inactive),95.5% (inactive),95.1% (inactive),99.5% (inactive),99.6% (inactive),77.9% (inactive),94.1% (inactive),79.8% (inactive),87.4% (inactive),96.6% (inactive)
O=C(Nc1cccc(Cl)c1)Nc1nc2cc([N+](=O)[O-])ccc2o1,38.4% (inactive),56.1% (inactive),37.4% (inactive),58% (inactive),26.5% (inactive),-4.19% (active),18.2% (inactive),44.6% (inactive),44.2% (inactive),75.1% (inactive)
N#Cc1nc(-c2ccccc2)oc1N1CCC(C2(C(F)(F)F)N=N2)CC1,91.6% (inactive),97% (inactive),107% (inactive),113% (inactive),102% (inactive),90.1% (inactive),96.8% (inactive),99.8% (inactive),101% (inactive),103% (inactive)
Brc1ccc(-c2cc(-c3ccc4c(c3)OCCO4)n[nH]2)s1,40.6% (inactive),75.4% (inactive),42.7% (inactive),51.3% (inactive),14.3% (inactive),64.2% (inactive),20.9% (inactive),33.3% (inactive),73.5% (inactive),28.7% (inactive)
CC(C)(C)Nc1nc2c(OCCc3ccccc3)cccn2c1-c1ccc([N+](=O)[O-])cc1,62.4% (inactive),70.5% (inactive),64.7% (inactive),78.1% (inactive),60.8% (inactive),54.7% (inactive),41.4% (inactive),53.5% (inactive),75.1% (inactive),49% (inactive)
COc1ccc(OC)c(CCn2cncc2-c2c[nH]c3ccc(Cl)cc23)c1,38.1% (inactive),59.5% (inactive),88.4% (inactive),49.5% (inactive),46.1% (inactive),20.8% (inactive),3.34% (active),33.3% (inactive),69.7% (inactive),29.8% (inactive)
CCCC[n+]1ccc(SCC(=O)n2ccc3ccccc32)c2ccccc21,74.5% (inactive),71.1% (inactive),96.4% (inactive),103% (inactive),97.8% (inactive),138% (inactive),83.2% (inactive),87.5% (inactive),106% (inactive),99.8% (inactive)
O=C1C(SCc2ccccc2)=C(Cl)CN1c1ccccc1,95.6% (inactive),101% (inactive),97.3% (inactive),104% (inactive),102% (inactive),94.5% (inactive),-48.8% (active),106% (inactive),104% (inactive),130% (inactive)
CC(Nc1ncnc2ccc(-c3cnc4cnccn34)cc12)c1ccccc1 (stereo not given),54.8% (inactive),46.9% (inactive),26.4% (inactive),68.8% (inactive),61% (inactive),27.1% (inactive),27.3% (inactive),37.6% (inactive),47.9% (inactive),81% (inactive)
CN(C)S(=O)(=O)c1ccc(-c2nc(C(Cl)Cl)nc3cc(-c4ccc(F)cc4)nn23)cc1,-3.27% (active),45.4% (inactive),31% (inactive),9.75% (active),1.94% (active),14.6% (inactive),-16.5% (active),7.5% (active),72.6% (inactive),2.25% (active)
COCCOc1ccc2ncc(C#Cc3cncc(C(=O)Nc4ccc(CN5CCN(C)CC5)c(C(F)(F)F)c4)c3)n2n1,-48.7% (active),-12.7% (active),18.7% (inactive),18.4% (inactive),0.556% (active),-44.1% (active),-56.4% (active),10.3% (inactive),-15.3% (active),-32.7% (active)
COc1ccc2c(c1)c(-c1nc(N)nnc1-c1c[nH]c3ccccc13)cn2C,47.7% (inactive),37.6% (inactive),57.3% (inactive),44.8% (inactive),14.2% (inactive),54% (inactive),29.9% (inactive),48.4% (inactive),54.5% (inactive),29.3% (inactive)
O=C(N/N=C\c1ccc([N+](=O)[O-])cc1)c1ccc2nc(-c3ccc(Br)cc3)[nH]c2c1,8.79% (active),62.4% (inactive),68.2% (inactive),29.7% (inactive),-43.8% (active),55% (inactive),5.47% (active),27.2% (inactive),36.8% (inactive),-50.6% (active)
Fc1cc(F)cc(NNC(=S)c2ccccc2)c1,23.1% (inactive),49.7% (inactive),73.4% (inactive),58.4% (inactive),21.9% (inactive),-16.7% (active),37% (inactive),31% (inactive),53.3% (inactive),108% (inactive)
CC(C)NC(=O)c1cc(-c2ccc(NC(=O)Nc3ccc(F)cc3)cc2)nc2cccnc12,99.4% (inactive),99.1% (inactive),104% (inactive),101% (inactive),104% (inactive),96.7% (inactive),96.8% (inactive),104% (inactive),97.1% (inactive),118% (inactive)
COC(=O)N1CCN(CCNCc2ccc(NC(=O)c3ccc(C)c(C#Cc4cnc5cccnn45)c3)cc2C(F)(F)F)CC1,36.2% (inactive),31.1% (inactive),75.3% (inactive),24.9% (inactive),22.2% (inactive),12.2% (inactive),30.2% (inactive),27.9% (inactive),38.2% (inactive),2.48% (active)
COc1ccc(/C=N/N=C(/c2ccccc2)c2ccc3nc(-c4ccc(Cl)cc4)[nH]c3c2)cc1,91.1% (inactive),77% (inactive),84.3% (inactive),99.3% (inactive),90% (inactive),106% (inactive),72.9% (inactive),75.1% (inactive),76.9% (inactive),72% (inactive)
Cc1ccc(-c2csc(N/N=C/c3cccs3)n2)cc1,79.4% (inactive),70.1% (inactive),97% (inactive),95.3% (inactive),99.4% (inactive),87.3% (inactive),73.3% (inactive),84.2% (inactive),97.5% (inactive),115% (inactive)
CCN(CC)c1ccc(/C=N/NC(=O)c2ccc(NS(C)(=O)=O)cc2)cc1,36.5% (inactive),51.8% (inactive),27.3% (inactive),17.4% (inactive),8.88% (active),80% (inactive),21.8% (inactive),29.9% (inactive),13.5% (inactive),13.9% (inactive)
